Where “and” joins values, the source holds several entries; their conditions need not be identical. Equal values may be shown once. The campaign covered roughly 5,500 compounds. About 2,000 (36%) were called active. Inconclusive results (about 18%) are left out. Rule as the data show it: active = normalized growth mostly below about 0.91 (no sharp cut-off); inconclusive = no clear call, values can overlap the other calls; inactive = mostly above about 0.92. The list shows a part of the results.
Assay: chemical genetic growth profiling, strain panel (AID 1159580);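 also: tested at 20 µM; growth read once vehicle control cultures reached saturation at 30 °C; 1 = growth at the plate median or of vehicle wells; lower values mean less growth of the strain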
Conditions: S. cerevisiae deletion strains, growth OD

Measured: normalized growth

CC1(C)C[C@@H]2C(=O)CC[C@H]3O[C@]3(C)CC[C@H]21
inactive: locus YAL013W, strain DEP1, stronger effect = lower value 1.01 | locus YAL021C, strain ccr4, stronger effect = lower value 0.98 | locus YAL026C, strain drs2, stronger effect = lower value 1.04 | locus YAL030W, strain snc1, stronger effect = lower value 1.01 | locus YBL061C, strain skt5, stronger effect = lower value 1.03 | locus YBR009C, strain hhf1, stronger effect = lower value 1.02 | locus YBR021W, strain FUR4, stronger effect = lower value 1.01 | locus YBR023C, strain chs3, stronger effect = lower value 1.02 | locus YBR171W, strain sec66, stronger effect = lower value 1.02 | locus YBR229C, strain ROT2, stronger effect = lower value 1 | locus YBR231C, strain swc5, stronger effect = lower value 1 | locus YBR279W, strain paf1, stronger effect = lower value 1 | locus YCL011C, strain gbp2, stronger effect = lower value 1.02 | locus YCL016C, strain dcc1, stronger effect = lower value 1.01 | locus YCL029C, strain bik1, stronger effect = lower value 0.994 | locus YCL061C, strain MRC1, stronger effect = lower value 1.01 | locus YCL069W, strain vba3, stronger effect = lower value 1.01 | locus YCR088W, strain abp1, stronger effect = lower value 1.01 | locus YDL005C, strain med2, stronger effect = lower value 1.01 | locus YDL035C, strain GPR1, stronger effect = lower value 1.01 | locus YDL040C, strain nat1, stronger effect = lower value 1.02 | locus YDL074C, strain BRE1, stronger effect = lower value 1.04 | locus YDL101C, strain DUN1, stronger effect = lower value 1.02 | locus YDL134C, strain PPH21, stronger effect = lower value 1.01 | locus YDL185W, strain tfp1, stronger effect = lower value 0.995 | locus YDL192W, strain arf1, stronger effect = lower value 0.996 | locus YDR001C, strain nth1, stronger effect = lower value 1.02 | locus YDR069C, strain doa4, stronger effect = lower value 1.03 | locus YDR101C, strain arx1, stronger effect = lower value 0.986 | locus YDR137W, strain rgp1, stronger effect = lower value 1.02 | locus YDR150W, strain NUM1, stronger effect = lower value 1.01 | locus YDR159W, strain sac3, stronger effect = lower value 1.05 | locus YDR162C, strain NBP2, stronger effect = lower value 1.02 | locus YDR195W, strain ref2 1.01 | locus YDR297W, strain sur2, stronger effect = lower value 1.01 | locus YDR318W, strain mcm21, stronger effect = lower value 0.994 | locus YDR334W, strain swr1, stronger effect = lower value 1.01 | locus YDR335W, strain msn5, stronger effect = lower value 1.01 | locus YDR388W, stronger effect = lower value 0.996 | locus YDR392W, strain spt3, stronger effect = lower value 0.914 | locus YDR502C, strain sam2, stronger effect = lower value 0.994 | locus YEL003W, strain gim4, stronger effect = lower value 1.01 | locus YEL037C, strain rad23, stronger effect = lower value 1.01 | locus YEL061C, strain CIN8 (second series), stronger effect = lower value 1.02 | locus YEL061C, strain CIN8, stronger effect = lower value 1 | locus YER015W, strain faa2, stronger effect = lower value 1.01 | locus YER016W, strain bim1, stronger effect = lower value 1.01 | locus YER110C, stronger effect = lower value 0.989 | locus YER111C, strain swi4, stronger effect = lower value 1.01 | locus YER155C, strain BEM2 (second series), stronger effect = lower value 1.03 | locus YER155C, strain BEM2, stronger effect = lower value 1 | locus YER167W, strain BCK2, stronger effect = lower value 1.01 | locus YFR010W, strain ubp6, stronger effect = lower value 1.04 | locus YGL078C, strain dbp3, stronger effect = lower value 0.999 | locus YGL086W, strain mad1, stronger effect = lower value 0.966 | locus YGL167C, strain pmr1, stronger effect = lower value 1.02 | locus YGL173C, strain kem1, stronger effect = lower value 1.03 | locus YGL227W, strain vid30, stronger effect = lower value 1.01 | locus YGL240W, strain doc1, stronger effect = lower value 1.02 | locus YGL248W, strain PDE1, stronger effect = lower value 1 | locus YGL253W, strain hxk2, stronger effect = lower value 1.03 | locus YGR078C, strain PAC10, stronger effect = lower value 1.02 | locus YGR135W, strain pre9, stronger effect = lower value 0.999 | locus YGR229C, strain SMI1, stronger effect = lower value 1.01 | locus YGR252W, strain gcn5, stronger effect = lower value 1.01 | locus YHR013C, strain ard1, stronger effect = lower value 1.03 | locus YHR027C, strain rpn1, stronger effect = lower value 1.02 | locus YHR030C, strain SLT2, stronger effect = lower value 1.01 and 0.967 | locus YHR079C, strain IRE1 (second series), stronger effect = lower value 0.996 | locus YHR079C, strain IRE1, stronger effect = lower value 0.953 | locus YHR094C, strain hxt1, stronger effect = lower value 0.998 | locus YHR129C, strain ARP1, stronger effect = lower value 1.01 | locus YHR142W, strain chs7, stronger effect = lower value 1.02 | locus YHR200W, strain rpn10, stronger effect = lower value 0.997 | locus YIL066C, strain RNR3, stronger effect = lower value 1 | locus YIL073C, strain SPO22, stronger effect = lower value 0.968 | locus YIL125W, strain kgd1, stronger effect = lower value 0.998 | locus YIR030C, strain dcg1, stronger effect = lower value 0.986 | locus YJL092W, strain hpr5, stronger effect = lower value 1.02 | locus YJL095W, strain BCK1 (second series), stronger effect = lower value 1.04 | locus YJL095W, strain BCK1, stronger effect = lower value 1.01 and 0.961 | locus YJL115W, strain asf1, stronger effect = lower value 1.01 | locus YJL129C, strain trk1, stronger effect = lower value 1.02 | locus YJL134W, strain LCB3, stronger effect = lower value 1.01 | locus YJL154C, strain vps35, stronger effect = lower value 1.01 | locus YJL164C, strain tpk1, stronger effect = lower value 0.995 | locus YJL166W, strain qcr8, stronger effect = lower value 1.04 | locus YJL168C, strain set2, stronger effect = lower value 0.994 | locus YJL187C, strain SWE1 (second series), stronger effect = lower value 1.02 | locus YJL187C, strain SWE1, stronger effect = lower value 1 | locus YJR043C, strain POL32, stronger effect = lower value 1 | locus YJR066W, strain TOR1, stronger effect = lower value 0.998
